# Measured values as given in PubChem BioAssay AID1851 (National Center for Advancing Translational Sciences (NCATS), 2009).
# The whole screen tested about 16,000 compounds, of which about 5,800 (36%) were called active. Inconclusive results (about 23%) are left out. Calls come from the whole dose curve; as a rule, active = well fitted curve in the direction sought with a large enough effect; inconclusive = small, poorly fitted or top-dose-only effect, or effect the other way; inactive = no such curve, though single readings can be large or run the other way. The list shows a part of the results.
# Molecular target: Cytochrome P450 2C19 (Homo sapiens) (UniProt P33261)
# Sequence (P33261 whole entry, looked up): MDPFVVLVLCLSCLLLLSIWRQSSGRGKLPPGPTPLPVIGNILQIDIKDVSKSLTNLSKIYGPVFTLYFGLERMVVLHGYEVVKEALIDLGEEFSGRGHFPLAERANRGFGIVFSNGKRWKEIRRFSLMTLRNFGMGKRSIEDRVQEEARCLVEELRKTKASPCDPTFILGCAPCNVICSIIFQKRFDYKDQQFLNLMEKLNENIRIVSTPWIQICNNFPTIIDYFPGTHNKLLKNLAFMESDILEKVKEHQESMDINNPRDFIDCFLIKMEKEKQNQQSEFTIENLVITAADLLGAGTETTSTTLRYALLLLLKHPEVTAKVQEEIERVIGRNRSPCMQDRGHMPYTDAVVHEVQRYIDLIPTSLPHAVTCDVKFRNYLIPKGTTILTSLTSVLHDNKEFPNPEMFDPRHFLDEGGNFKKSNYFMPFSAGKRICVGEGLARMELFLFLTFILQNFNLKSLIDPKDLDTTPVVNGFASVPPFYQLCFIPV
# Test: Cytochrome panel assay with activity outcomes
# Conditions: recombinant CYP, pro-luciferin dealkylation, luminescence, p450-cyp2c19; series mostly up to 57.1 µM
# % is set by controls: 0 for no effect and ±100 for the full control effect.
Structure (SMILES),AC50,"activity, negative = inhibition"
Cc1oc(C(C)(C)C)cc1C(=O)Nc1cccc(/C=C/C(=O)O)c1,inactive,
CC(C)N1CCC(=NNC(=O)c2ccc(Br)o2)CC1,inactive,
C/C(=N\Nc1ccc([N+](=O)[O-])cc1)c1cccc(N)c1,1.26 µM (active),
Cc1cc2c(ncn2Cc2ccccc2)c([N+](=O)[O-])c1C,4.47 µM (active),
CN1CC(c2ccccn2)C2(SC(=S)N(Cc3ccccc3)C2=O)C12C(=O)Nc1ccccc12 (configuration not stated),1.12 µM (active),
O=C(OCC(=O)c1ccc([N+](=O)[O-])cc1)/C(=C\c1ccc(Cl)cc1)NC(=O)c1ccccc1,3.98 µM (active),
COc1ccccc1OCCn1cc(C(=O)c2ccco2)c2ccccc21,1 µM (active),
O=C(NC(N1CCCC1)C(Cl)(Cl)Cl)c1ccccc1 (configuration not stated),7.94 µM (active),
CCN1C(=O)[C@H]2[C@H]3[C@H](O)[C@H](O)C/C(=N/OC[C@@H](O)[C@H]4O[C@H]5OC(C)(C)O[C@H]5[C@@H]4O)[C@@H]3CC[C@@H]2C1=O,,15% [at 11.4 µM] (inactive)
CC(NC(=O)OCc1ccccc1)C(=O)NCC1CCCO1 (configuration not stated),inactive,
CC(C)NC(=O)N1CC2(CCN(C(=O)c3ccncc3)CC2)C1,inactive,
CC1(C)Cc2c(sc3c2C(=O)N(c2ccccc2)C2=NCCN23)CS1,inactive,
CC(=O)NCCNc1ccnc(-c2ccccc2C(F)(F)F)n1,inactive,
O=C(Nc1cccc(C(=O)Nc2ccc(S(=O)(=O)O)c3cc(S(=O)(=O)O)cc(S(=O)(=O)O)c23)c1)Nc1cccc(C(=O)Nc2ccc(S(=O)(=O)O)c3cc(S(=O)(=O)O)cc(S(=O)(=O)O)c23)c1,inactive,
CCn1c(SCc2ccc(C(=O)Nc3nccs3)cc2)nnc1-c1ccc(NC(C)=O)cc1,5.01 µM (active),
COc1ccc(C(=O)N2CCC3(CCN(Cc4ccncc4)CC3)CC2)cc1,inactive,
Cc1c(-c2ccc(O)cc2)nn(-c2ccc(O)cc2)c1-c1ccc(OCCN2CCCCC2)cc1,inactive,
COCCN1CN=C(Nc2nc3ccccc3o2)NC1,inactive,
COc1ccc(CC(=O)N2CCN(c3ccc(C4=NNC(=O)CC4C)cc3)CC2)cc1 (configuration not stated),inactive,
CO[C@H]1COC(=O)[C@@H](Cc2ccccc2)NC(=O)[C@@H](C)COC(=O)CCC[C@@H]1C,,-15.4% [at 11.4 µM] (inactive)
CCN1CCC[C@@H]1CNC(=O)c1cc(S(N)(=O)=O)ccc1OC,inactive,
CN(C)CCCN1CCC2(CCC(C(C)(C)C)CC2)CC1,,40.8% [at 11.4 µM] (inactive)
O=S(=O)(c1ccccc1)N1CCC2(CC1)CN(Cc1nccs1)C2,inactive,
C#CCCCO/N=C1/C[C@@H](O)[C@@H](O)[C@@H]2[C@@H]3C(=O)N(C4CCCCC4)C(=O)[C@H]3CC[C@@H]12,,-32.2% [at 11.4 µM] (inactive)
Nc1c(-c2cccs2)cnn1-c1nc(-c2ccc(Cl)cc2Cl)cs1,0.0708 µM (active),
N#Cc1cccc(-c2cncnc2NCc2cccnc2)c1,3.98 µM (active),

Structure (SMILES),AC50,"activity, negative = inhibition"
O=C1c2ccccc2C(=O)N1CCCCN(C(=O)c1ccc([N+](=O)[O-])cc1)c1ccc(Cl)cc1,4.47 µM (active),
COC(=O)N1CCC[C@@]2(CCN(C(=O)Nc3ccccc3)C2)C1,inactive,
CC(=O)N1CCC2(CCCN(C(=O)Nc3cccc(F)c3)C2)CC1,inactive,
Cc1ccc(NC(=O)CCSc2nnc3ccccn23)cc1,0.794 µM (active),
Cc1cccc(N2CCN(c3ccc(NC(=O)/C=C(/C(=O)O)c4ccccc4)cc3)CC2)c1,4.47 µM (active),
CC(=O)c1cccc(NS(=O)(=O)c2ccc(N/C=C\C(=O)c3ccc(F)cc3)cc2)c1,5.62 µM (active),
O=C(CN1CCc2ccccc21)NC(=O)NCc1ccco1,7.94 µM (active),
CN(C(=O)C(Cl)Cl)c1ccc(OC(=O)c2ccco2)cc1,inactive,
CN(CC(=O)Nc1ccc(F)c(F)c1)S(=O)(=O)c1cccc2nsnc12,3.55 µM (active),
N#C/C(=C\NC(=S)c1ccncc1)c1nc2ccccc2s1,,-29.2% [at 11.4 µM] (inactive)
N#Cc1c(-n2ccnc2)cccc1-n1ccnc1,2.24 µM (active),
COc1ccc(C(=O)N2CCC3(CCCN(CC(C)C)C3)CC2)cc1,inactive,
COc1ccc2c(c1OC)C(=O)O[C@@H]2[C@H]1c2c(cc3c(c2OC)OCO3)CCN1C,0.158 µM (active),
CCCc1cc(=O)[nH]c(SCc2cc(Cl)ccc2OC(F)F)n1,2.82 µM (active),
CC(=O)Nc1cc(S(=O)(=O)Nc2ccccc2)c(C)cc1C,25.1 µM (active),
CC1(C)C(=O)C(c2ccccc2)=C2CN3C(=O)N(CCc4ccccc4)C(=O)C3(Cc3ccc(C(F)(F)F)cc3)C=C21 (configuration not stated),inactive,
COc1ccc(NC(=O)N2CC[C@@]3(CCCN(C(=O)c4ccc(OC)cc4)C3)C2)cc1,inactive,
CCOC(=O)c1cc(NC(=O)c2ccc(OC)cc2)c(=O)oc1-c1ccccc1,2.82 µM (active),
O=C1CCCCC(=O)c2ccccc2N1,inactive,
O=C(O)CSc1cc(-c2ccccc2)nc2ccccc12,,1.28% [at 11.4 µM] (inactive)
O=C(O)c1cccnc1Nc1cccc(C(F)(F)F)c1,,12.3% [at 25.6 µM] (inactive)
CCOC(=O)c1cnn(-c2nc(-c3cccc(F)c3)cs2)c1C(F)(F)F,2.82 µM (active),
C=CCn1cc(Cl)c(=O)n(CC=C)c1=O,inactive,
Cc1cc(OCC(F)(F)C(F)(F)C(F)(F)C(F)(F)C(F)(F)C(F)F)nc(N)n1,3.16 µM (active),
O=C(NC12CC3CC(CC(C3)C1)C2)C12CC3CC(C1)CC(n1cnc(Cl)n1)(C3)C2,8.91 µM (active),
Oc1ccc(Cc2nccc3cc(O)c(O)cc23)cc1O,,-17.6% [at 11.4 µM] (inactive)

Structure (SMILES),AC50,"activity, negative = inhibition"
CCOC(=O)CSc1n[nH]c(NC(=O)c2cccc(C)c2)n1,5.01 µM (active),
Cc1ccc(C)c(-c2cc(C(=O)Nc3sc(C)c(C)c3C(N)=O)c3ccccc3n2)c1,2.24 µM (active),
Cc1ccc(NC(=O)CC2CS(=O)(=O)CC2CC(=O)Nc2ccc(C)c(C)c2)cc1C (configuration not stated),inactive,
O=C(NCCc1c[nH]c2ccccc12)[C@H]1C[C@@H]1[C@H](NP(=O)(c1ccccc1)c1ccccc1)c1ccccc1,1.26 µM (active),
COc1cc(/C=C/C(=O)Nc2cc(C(F)(F)F)ccc2Cl)cc(OC)c1OC,20 µM (active),
Cc1ccccc1CS(=O)(=O)Cc1ccc(C(=O)NCc2cccnc2)o1,3.55 µM (active),
COc1ccccc1CNCc1cccs1,8.91 µM (active),
CCCCN(C)CCCNC(=O)CCn1nc(-c2ccccc2)ccc1=O,inactive,
O=C1C(Cc2ccccc2)SC(=Nc2ccccc2)N1c1ccccc1 (configuration not stated),3.16 µM (active),
CC(=O)OC[C@@H]1O[C@@H](O/N=C2/C[C@@H](O)[C@@H](O)[C@@H]3[C@@H]4C(=O)N(C(C)(C)C)C(=O)[C@H]4CC[C@@H]23)[C@H](OC(C)=O)[C@H](OC(C)=O)[C@@H]1OC(C)=O,,11.3% [at 11.4 µM] (inactive)
Cc1ccc(NCCC(=O)c2ccc(Cl)cc2)cc1C,1.26 µM (active),
Cc1ccc(S(=O)(=O)CC(O)CN2CCCC2=O)cc1 (configuration not stated),10 µM (active),
O=c1c(-c2ccc(F)c(F)c2)nc2cncnc2n1C1CC1,inactive,
Cc1cc(N)c2ccccc2[n+]1CCCCCCCCCC[n+]1c(C)cc(N)c2ccccc21,inactive,
C[C@@H](CN1c2ccccc2Sc2ccccc21)N(C)C,inactive,
c1ccc2c[n+](Cc3ccnc4ccccc34)ccc2c1,,10.8% [at 11.4 µM] (inactive)
O=C(c1cnccn1)N1CCC2(CC1)CCN(c1ccccn1)CC2,inactive,
COc1ccc(C(=O)NCc2ccc(-c3nc4ccccc4s3)cc2)cc1,7.94 µM (active),
Cc1nc2cnc(N3CCN(C)CC3)nc2n(CCc2ccccc2)c1=O,5.01 µM (active),
CC1CCN(C(=O)CSc2nc3cccnc3n2C)CC1,8.91 µM (active),
CCOC(=O)CC(NC(=O)c1cccs1)c1ccc(OCC)cc1 (configuration not stated),2.82 µM (active),
COC(=O)N1CCC2(CCN(Cc3nccs3)CC2)CC1,inactive,
Cc1cccc(CNc2ncncc2-c2ccc3c(c2)OCO3)c1,0.501 µM (active),
CN(C)Cc1ccccc1-c1nccc(N(C)Cc2ccco2)n1,inactive,
CC12CCC(C(=O)O)(C/C1=N\O)C2(C)C (configuration not stated),inactive,
CCOC(=O)[C@H](CCc1ccccc1)N[C@@H](C)C(=O)N1CCC[C@H]1C(=O)O,inactive,

Structure (SMILES),AC50,"activity, negative = inhibition"
C/C(CCN1CCc2nc(-c3ccccc3)c(-c3ccccc3)cc2C1)=N\OC[C@@H](C)[C@H](OCc1ccccc1)C(C)C,1.58 µM (active),
O=C1c2cccc3c(Nc4ccccc4Cl)c([N+](=O)[O-])cc(c23)C(=O)N1CCO,3.98 µM (active),
N#Cc1nc(-c2ccc(OCc3ccccc3)cc2)oc1NCCN1CCOCC1,5.62 µM (active),
Cc1cc(C)cc(C(=N)c2ccccc2Cc2cccc3ccccc23)c1,1.58 µM (active),
C/C(=N\NC(=O)c1ccc(Br)cc1)c1ccccc1,2.82 µM (active),
N=C(N)N1CCc2ccccc2C1,inactive,
CN(C)C(=O)Oc1cccc([N+](C)(C)C)c1,inactive,
O=c1cc(CSc2nnc(-c3cccnc3)n2-c2ccccc2F)nc2sccn12,inactive,
Cc1cc2cc3c(cc2nc1SCC(=O)Nc1c(C)cccc1C)CCC3,3.55 µM (active),
COCC(=O)N1CCC[C@@]2(CCN(Cc3nccs3)C2)C1,inactive,
N#C[C@H](c1ccccc1)N1CCCN([C@@H](C#N)c2ccccc2)C1c1ccccc1O (some centres not stated),0.251 µM (active),
NC(N)=NC(N)=Nc1cccc(Cl)c1,inactive,
CCN(CC)S(=O)(=O)c1ccc(OC)c(NC(=O)c2cc([N+](=O)[O-])ccc2Cl)c1,inactive,
CCNc1ncc2nc(-c3ccc(Cl)cc3)c(=O)n(C3CC3)c2n1,inactive,
COc1cccc(Nc2ncc3ncc(=O)n(C4CC4)c3n2)c1,inactive,
Cn1nnnc1SCc1ccccc1[N+](=O)[O-],25.1 µM (active),
Cc1[nH]n2c(=O)c(C#N)c(-c3ccccc3)nc2c1-c1ccccc1,inactive,
CCN(CC)c1ccc(NC(=O)c2cnn(CC)c2)cc1,28.2 µM (active),
Cc1ccc(C)c(C(=N)c2ccccc2Cc2ccccc2)c1,1 µM (active),
CNC(=O)/C(C#N)=c1\s/c(=C/C(=O)OC)c(=O)n1-c1ccccc1,5.01 µM (active),
CC(C)Oc1ccc(N2CC(C(=O)OCC(=O)NCc3ccccc3)CC2=O)cc1 (configuration not stated),15.8 µM (active),
Cc1ccccc1-c1cc(Nc2ccccc2)ncn1,3.16 µM (active),
CC[N+](CC)(CC)CC[C@](O)(c1ccccc1)C1CCCCC1,inactive,
Oc1cc2c(cc1O)[C@H](c1ccccc1)CNCC2,inactive,
